In all, about 310,000 compounds went through this assay and about 1,900 (0.61%) were called active. Not shown: some 8% with an inconclusive outcome. No cut-off for these calls is given here. Shown is part of a subset that was picked to be rich in actives.
test: qHTS for Stage-Specific Inhibitors of Vaccinia Orthopoxvirus: mCherry Reporter Primary qHTS.; type: functional; conditions: read-out: Potency

| Compound | AC50 |
| --- | --- |
| C[C@H]1O[C@@H](O[C@H]2[C@@H](O)C[C@H](O[C@H]3[C@@H](O)C[C@H](O[C@H]4CC[C@@]5(C)[C@H](CC[C@@H]6[C@@H]5CC[C@]5(C)[C@@H](C7=CC(=O)OC7)[C@@H](O)C[C@]65O)C4)O[C@@H]3C)O[C@@H]2C)C[C@H](O)[C@@H]1O [GITOXIN] | 355 µM (active) |
| CN(C)C(=O)CCc1ccc2c3c([nH]c2c1)[C@]1(C)[C@@H](C(=O)N2CCCCC2)C[C@H](CC(=O)NCCN2CCOCC2)C(=O)N1CC3 | 316 µM (active) |
| Cc1cccc2c1N(CCCCI)C=S2C (stereo not drawn) | 4.47 µM (active) |

Source: ChEMBL document CHEMBL1201862, “PubChem BioAssay data set” (2004)
